# In publication PMC5540273 (PLoS ONE, 2017):
# Where two headings read alike, the source gives them in different places.
# Assays:
# [1] = tested on: T1, SNARK; conditions: concentration: 1 μM, replicates: in singlicate; n = 1
# T1 construct: gene NUAK2
# [2] = tested on: SNRK; conditions: concentration: 1 μM, replicates: in singlicate; n = 1
# [3] = tested on: SRC; conditions: concentration: 1 μM, replicates: in singlicate; n = 1
# [4] = tested on: SRMS; conditions: concentration: 1 μM, replicates: in singlicate; n = 1
# [5] = tested on: SRPK1; conditions: concentration: 1 μM, replicates: in singlicate; n = 1
# [6] = tested on: SRPK2; conditions: concentration: 1 μM, replicates: in singlicate; n = 1
# [7] = tested on: SRPK3; conditions: concentration: 1 μM, replicates: in singlicate; n = 1
# [8] = tested on: STK16; conditions: concentration: 1 μM, replicates: in singlicate; n = 1
# [9] = tested on: STK33; conditions: concentration: 1 μM, replicates: in singlicate; n = 1
# [10] = tested on: STK35; conditions: concentration: 1 μM, replicates: in singlicate; n = 1
# [11] = tested on: STK36; conditions: concentration: 1 μM, replicates: in singlicate; n = 1
# [12] = tested on: STK39; conditions: concentration: 1 μM, replicates: in singlicate; n = 1
# [13] = tested on: SYK; conditions: n = 1
# [14] = tested on: SgK110; conditions: concentration: 1 μM, replicates: in singlicate; n = 1
# [15] = tested on: T2, TAK1; conditions: concentration: 1 μM, replicates: in singlicate; n = 1
# T2 construct: gene MAP3K7
# [16] = tested on: TAOK1; conditions: concentration: 1 μM, replicates: in singlicate; n = 1
# [17] = tested on: TAOK2; conditions: concentration: 1 μM, replicates: in singlicate; n = 1
# [18] = tested on: TAOK3; conditions: concentration: 1 μM, replicates: in singlicate; n = 1
# [19] = tested on: TBK1; conditions: concentration: 1 μM, replicates: in singlicate; n = 1
# [20] = tested on: TEC; conditions: concentration: 1 μM, replicates: in singlicate; n = 1
# [21] = concentration: 1 μM, replicates: in singlicate
# 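Also: KINOMEscan kinase panel screen.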
smiles,measurement,setting,value
COc1cccc(-c2nc(-c3ccccc3)[nH]c2-c2ccncc2)c1 [SB-610250],%Inh,[1],0%
same,%Inh,[2],0%
same,%Inh,[3],21%
same,%Inh,[4],0%
same,%Inh,[5],25%
same,%Inh,[6],0%
same,%Inh,[7],0%
same,%Inh,[8],9%
same,%Inh,[9],5%
same,%Inh,[10],0%
same,%Inh,[11],30%
same,%Inh,[12],19%
same,%Inh,[13]; [21],23%
same,%Inh,[14],20%
same,%Inh,[15],0%
same,%Inh,[16],0%
same,%Inh,[17],0%
same,%Inh,[18],0%
same,%Inh,[19],0%
same,%Inh,[20],4%
Cc1cccc(Nc2nc(N[C@H]3CCCC[C@H]3N)ncc2C(N)=O)c1.Cl [GSK986310],%Inh,[1],39%
same,%Inh,[2],11%
same,%Inh,[3],65%
same,%Inh,[4],0%
same,%Inh,[5],44%
same,%Inh,[6],0%
same,%Inh,[7],0%
same,%Inh,[8],24%
same,%Inh,[9],55%
same,%Inh,[10],28%
same,%Inh,[11],58%
same,%Inh,[12],12%
same,%Inh,[13]; 1 µM,99.4%
same,%Inh,[14],55%
same,%Inh,[15],90.3%
same,%Inh,[16],32%
same,%Inh,[17],0%
same,%Inh,[18],3%
same,%Inh,[19],17%
same,%Inh,[20],23%
CN(c1ccc2c(c1)nc(NCc1ccccc1)n2C)c1ccnc(Nc2ccc(CS(C)(=O)=O)cc2)n1.Cl [GW811603],%Inh,[1],0%
same,%Inh,[2],0%
same,%Inh,[3],32%
same,%Inh,[4],5%
same,%Inh,[5],0%
same,%Inh,[6],30%
same,%Inh,[7],34%
same,%Inh,[8],54%
same,%Inh,[9],0%
same,%Inh,[10],0%
same,%Inh,[11],0%
same,%Inh,[12],7%
same,%Inh,[13]; [21],69%
same,%Inh,[14],0%
same,%Inh,[15],46%
same,%Inh,[16],0%
same,%Inh,[17],0%
same,%Inh,[18],0%
same,%Inh,[19],4%
same,%Inh,[20],0%
CN(C)CCOc1ccc(-c2cc(-c3ccc(Cl)c(O)c3)c(-c3ccncc3)[nH]2)cc1.Cl.Cl [SB-684387],%Inh,[1],9%
same,%Inh,[2],9%
same,%Inh,[3],92.2%
same,%Inh,[4],3%
same,%Inh,[5],0%
same,%Inh,[6],30%
same,%Inh,[7],0%
same,%Inh,[8],14%
same,%Inh,[9],0%
same,%Inh,[10],0%
same,%Inh,[11],63%
same,%Inh,[12],33%
same,%Inh,[13]; [21],2%
same,%Inh,[14],0%
same,%Inh,[15],32%
same,%Inh,[16],0%
same,%Inh,[17],1%
same,%Inh,[18],0%
same,%Inh,[19],28%
same,%Inh,[20],0%
COc1cc(Nc2nccc(N3CCC(NC(=O)Nc4ccc5c(c4)OCO5)C3)n2)cc(OC)c1OC (stereo not shown) [GSK1379766],%Inh,[1],13%
same,%Inh,[2],0%
same,%Inh,[3],0%
same,%Inh,[4],0%
same,%Inh,[5],45%
same,%Inh,[6],0%
same,%Inh,[7],0%
same,%Inh,[8],72%
same,%Inh,[9],0%
same,%Inh,[10],0%
same,%Inh,[11],0%
same,%Inh,[12],9%
same,%Inh,[13]; [21],39%
same,%Inh,[14],0%
same,%Inh,[15],0%
same,%Inh,[16],0%
same,%Inh,[17],0%
same,%Inh,[18],0%
same,%Inh,[19],33%
same,%Inh,[20],6%
Nc1ncc(-c2ccc3nccc(-c4ccncc4)c3c2)cc1S(=O)(=O)N1CCCCC1 [GSK1693850],%Inh,[1],22%
same,%Inh,[2],0%
same,%Inh,[3],0%
same,%Inh,[4],0%
same,%Inh,[5],20%
same,%Inh,[6],0%
same,%Inh,[7],0%
same,%Inh,[8],21%
same,%Inh,[9],55%
same,%Inh,[10],0%
same,%Inh,[11],0%
same,%Inh,[12],0%
same,%Inh,[13]; [21],29%
same,%Inh,[14],0%
same,%Inh,[15],14%
same,%Inh,[16],3%
same,%Inh,[17],0%
same,%Inh,[18],5%
same,%Inh,[19],6%
same,%Inh,[20],0%
CCNc1nccc(-c2c(-c3ccc(F)cc3)ncn2C2CCN(C)CC2)n1,%Inh,[1],0%
same,%Inh,[2],0%
same,%Inh,[3],9%
same,%Inh,[4],0%
same,%Inh,[5],16%
same,%Inh,[6],0%
same,%Inh,[7],0%
same,%Inh,[8],31%
same,%Inh,[9],2%
same,%Inh,[10],0%
same,%Inh,[11],25%
same,%Inh,[12],0%
same,%Inh,[13]; [21],0%
same,%Inh,[14],0%
same,%Inh,[15],0%
same,%Inh,[16],0%
same,%Inh,[17],0%
same,%Inh,[18],0%
same,%Inh,[19],1%
same,%Inh,[20],14%
COc1ccc(C)c(Nc2ccnc(Nc3ccc(-c4cnc[nH]4)cc3)n2)c1.Cl [GW784041],%Inh,[1],0%
same,%Inh,[2],0%
same,%Inh,[3],86%
same,%Inh,[4],0%
same,%Inh,[5],32%
same,%Inh,[6],0%
same,%Inh,[7],30%
same,%Inh,[8],15%
same,%Inh,[9],0%
same,%Inh,[10],12%
same,%Inh,[11],36%
same,%Inh,[12],0%
same,%Inh,[13]; [21],16%
same,%Inh,[14],0%
same,%Inh,[15],0%
same,%Inh,[16],0%
same,%Inh,[17],3%
same,%Inh,[18],0%
same,%Inh,[19],49%
same,%Inh,[20],7%
O=C(Nc1n[nH]c2cc(-c3cccs3)ccc12)C1CC1 [SB-731284],%Inh,[1],13%
same,%Inh,[2],42%
same,%Inh,[3],0%
same,%Inh,[4],1%
same,%Inh,[5],44%
same,%Inh,[6],23%
same,%Inh,[7],52%
same,%Inh,[8],4%
same,%Inh,[9],0%
same,%Inh,[10],15%
same,%Inh,[11],0%
same,%Inh,[12],0%
same,%Inh,[13]; [21],0%
same,%Inh,[14],0%
same,%Inh,[15],23%
same,%Inh,[16],61%
same,%Inh,[17],0%
same,%Inh,[18],34%
same,%Inh,[19],47%
same,%Inh,[20],0%
CNc1nccc(-c2ccc3c(N)n[nH]c3c2)n1 [GSK2206003],%Inh,[1],35%
same,%Inh,[2],0%
same,%Inh,[3],19%
same,%Inh,[4],11%
same,%Inh,[5],68%
same,%Inh,[6],5%
same,%Inh,[7],31%
same,%Inh,[8],34%
same,%Inh,[9],0%
same,%Inh,[10],0%
same,%Inh,[11],0%
same,%Inh,[12],0%
same,%Inh,[13]; [21],23%
same,%Inh,[14],0%
same,%Inh,[15],37%
same,%Inh,[16],64%
same,%Inh,[17],0%
same,%Inh,[18],0%
same,%Inh,[19],22%
same,%Inh,[20],5%
CN(c1ccc(F)c(NC(=O)c2cccc(OC(C)(C)C#N)c2Cl)c1)c1ccc2nc(NC(=O)C3CC3)sc2n1,%Inh,[1],0%
same,%Inh,[2],12%
same,%Inh,[3],99%
same,%Inh,[4],0%
same,%Inh,[5],52%
same,%Inh,[6],0%
same,%Inh,[7],0%
same,%Inh,[8],0%
same,%Inh,[9],0%
same,%Inh,[10],0%
same,%Inh,[11],3%
same,%Inh,[12],12%
same,%Inh,[13]; [21],0%
same,%Inh,[14],0%
same,%Inh,[15],19%
same,%Inh,[16],49%
same,%Inh,[17],0%
same,%Inh,[18],0%
same,%Inh,[19],7%
same,%Inh,[20],6%
